We go through eleven compounds from PubChem BioAssay (NCATS).

Each structure is given as a SMILES string. Several values for one entry are separate records, joined by “and”; a condition that tells them apart may be missing. Equal values may be shown once. Records with an inconclusive call do not appear. Activity calls are given as the source filed them. The call rests on the fitted dose curve; in most records, active means well fitted curve in the direction sought with a large enough effect; inconclusive means small, poorly fitted or top-dose-only effect, or another doubt; inactive means no such curve, though single readings can be large; an effect the other way counts as inactive or inconclusive.

Assay [1] is described as follows: qHTS of pediatric cancer cell lines to identify multiple opportunities for drug repurposing: Primary screen for U-2 OS cells (AID 1347096). Further: nearly all actives have a fitted effect of over 50% in size. The procedure, abridged:
(§1)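 Cells (500-1,000/well) rested 5 h, then received compounds for 48 h; metabolically active cells were measured by CellTiter-Glo luminescence. Final concentrations spanned up to 46 µM (MIPE, 11-point) or 0.59 nM-46 µM (NPC, 8-point) in primary screens, 11-point in follow-ups.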

The nature of assay [2]: qHTS of pediatric cancer cell lines to identify multiple opportunities for drug repurposing: Primary screen for LAN-5 cells (AID 1347100). Further: potency means the concentration at half of the fitted maximal effect. The procedure, abridged:
as §1
For orientation: qHTS replaces the single test concentration by a dilution series.

The nature of assay [3]: qHTS of pediatric cancer cell lines to identify multiple opportunities for drug repurposing: Primary screen for OHS-50 cells (AID 1347103). Further: nearly all actives have a fitted effect of over 40% in size. Further: potency means the concentration at half of the fitted maximal effect. The procedure, abridged: as §1
The nature of assay [4]: qHTS of pediatric cancer cell lines to identify multiple opportunities for drug repurposing: Primary screen for SK-N-SH cells (AID 1347098). Further: nearly all actives have a fitted effect of over 65% in size. Further: potency means the concentration at half of the fitted maximal effect. The procedure, abridged: as §1
Assay [5] in a line: qHTS of pediatric cancer cell lines to identify multiple opportunities for drug repurposing: Primary screen for NB1643 cells (AID 1347099). Further: nearly all actives have a fitted effect of over 50% in size. Further: potency means the concentration at half of the fitted maximal effect. The procedure, abridged: (§2)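 ATP-based luminescence (CellTiter-Glo) quantifies viability after a 48-hour exposure. Compounds are dosed across 8 or 11 final concentrations; DMSO and 2.3 µM bortezomib serve as controls.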
The nature of assay [6]: qHTS of pediatric cancer cell lines to identify multiple opportunities for drug repurposing: Primary screen for BT-12 cells (AID 1347101). Further: nearly all actives have a fitted effect of over 25% in size. Further: potency means the concentration at half of the fitted maximal effect. The procedure, abridged:
as §1

Assay [7] can be described thus: qHTS of pediatric cancer cell lines to identify multiple opportunities for drug repurposing: Primary screen for RD cells (AID 1347104). Further: nearly all actives have a fitted effect of over 55% in size. Further: potency means the concentration at half of the fitted maximal effect. The procedure, abridged:
as §2

The nature of assay [8]: qHTS of pediatric cancer cell lines to identify multiple opportunities for drug repurposing: Primary screen for Rh18 cells (AID 1347102). Further: nearly all actives have a fitted effect of over 65% in size. Further: potency means the concentration at half of the fitted maximal effect. Summed up: as §1
Assay [9] is described as follows: qHTS of pediatric cancer cell lines to identify multiple opportunities for drug repurposing: Primary screen for MG 63 (6-TG R) cells (AID 1347105). Further: nearly all actives have a fitted effect of over 50% in size. The procedure, abridged: as §2
The nature of assay [10]: qHTS of pediatric cancer cell lines to identify multiple opportunities for drug repurposing: Primary screen for Saos-2 cells (AID 1347097). Further: nearly all actives have a fitted effect of over 40% in size. Summed up: as §2

For `CNC(=O)N1N=C(c2ccc(N)cc2)c2cc3c(cc2CC1C)OCO3` (configuration not stated), the Potency entry in assay [1] is “inactive”. Moreover, the Potency in assay [2] is 5.9 µM (active); in assay [3] it was 3.85 µM (active).
Turning to `CN1C[C@H](CNC(=O)OCc2ccccc2)C[C@@H]2c3cccc4c3c(cn4C)C[C@H]21`, the Potency entry in assay [1] and in assay [5] was “inactive” in each case. Further, the Potency in assay [4] was 27.3 µM (active); in assay [6] it was 15.5 µM (active); in assay [3], 21.9 µM (active).
For `C[C@@H]1O[C@@H](O[C@H]2C[C@@H](O)[C@]3(CO)[C@H]4[C@H](O)C[C@]5(C)[C@@H](C6=CC(=O)OC6)CC[C@]5(O)[C@@H]4CC[C@]3(O)C2)[C@H](O)[C@H](O)[C@H]1O`, the Potency is 152 nM (active) and 344 nM (active) in assay [4]; 187 nM (active) and 299 nM (active) in assay [5]; 46.9 nM (active) and 211 nM (active) in assay [2]; 27.3 nM (active) and 61.7 nM (active) in assay [6]; 19.3 nM (active) and 49 nM (active) in [3]; 14.8 nM (active) and 33.5 nM (active) in assay [7].
In the case of `Cc1sc2c(c1C)C(c1ccc(Cl)cc1)=N[C@@H](CC(=O)OC(C)(C)C)c1nnc(C)n1-2`, the Potency in assay [4] is 2.41 µM (active); in [5], 5.9 µM (active); in assay [2], 0.59 µM (active); in assay [8] it was 0.935 µM (active); in assay [3], 0.344 µM (active); in assay [7], 590 nM (active).
Consider `COC[C@H]1OC(=O)c2coc3c2[C@@]1(C)C1=C(C3=O)C2CCC(=O)[C@@]2(C)C[C@H]1OC(C)=O` (some centres not stated), for which the Potency in [5] is 11.8 µM (active); in assay [2], 11.8 µM (active); in assay [3], 4.32 µM (active); in assay [7] it was 18700 nM (active).
`Oc1cccc2cccnc12`: the Potency entry in assay [8] and in assay [9] was “inactive” throughout.
Turning to `CNC(=O)c1ccc(N2C(=S)N(c3ccc(C#N)c(C(F)(F)F)c3)C(=O)C23CCC3)cc1F`, the Potency entry in assay [10], in assay [6] and in assay [8] was “inactive” throughout. Also, the Potency in assay [4] is 19.2 µM (active).
On to `Cc1ccc(S(=O)(=O)N[C@@H](CCCCN)C(=O)CCl)cc1`, for which the Potency result in [1], in assay [4], in assay [5], in assay [2], in assay [3] and in [7] was “inactive” throughout.
Take `c1ccc2c(c1)Nc1ccccc1S2`: the Potency result in assay [1], in assay [5], in assay [2], in assay [6], in [7] and in assay [9] was “inactive” in each case.
On to `O=c1[nH]c2ccccc2n1CCCN1CCC(n2c(=O)[nH]c3cc(Cl)ccc32)CC1`, for which the Potency entry in assay [1], in assay [4], in [5], in [2], in assay [8] and in assay [3] was “inactive” each time. Moreover, the Potency result in assay [7] and in assay [9] was “inactive” each time.
`Cn1c(CCCC(=O)O)nc2cc(N(CCCl)CCCl)ccc21`: the Potency result in assay [1], in assay [4], in assay [6], in assay [8] and in assay [7] was “inactive” in each case. The Potency in assay [5] is 18.7 µM (active); in assay [3] it was 24.6 µM (active) and 24.3 µM (active).
